According to ChEMBL document CHEMBL1961873, “Compounds: GSK PKIS; Assays: Nanosyn kinase panel” (2012):

Experiments:
[1] = biological target: Platelet-derived growth factor receptor beta (Homo sapiens) (UniProt P09619); details: at 1 µM;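 note: each value is a mean percent inhibition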
[2] = biological target: Tyrosine-protein kinase FRK (Homo sapiens) (UniProt P42685); details: at 0.1 µM
[3] = biological target: Tyrosine-protein kinase FRK (Homo sapiens) (UniProt P42685); details: at 1 µM
[4] = biological target: Protein-tyrosine kinase 2-beta (Homo sapiens) (UniProt Q14289); details: at 0.1 µM
[5] = biological target: Protein-tyrosine kinase 2-beta (Homo sapiens) (UniProt Q14289); details: at 1 µM
[6] = biological target: Proto-oncogene tyrosine-protein kinase receptor Ret (Homo sapiens) (UniProt P07949); details: at 0.1 µM
[7] = biological target: Proto-oncogene tyrosine-protein kinase receptor Ret (Homo sapiens) (UniProt P07949); details: at 1 µM
[8] = tested on: Proto-oncogene tyrosine-protein kinase receptor Ret (Homo sapiens), P07949 [V804L]; details: at 0.1 µM
[9] = tested on: Proto-oncogene tyrosine-protein kinase receptor Ret (Homo sapiens), P07949 [V804L]; details: at 1 µM
[10] = tested on: Proto-oncogene tyrosine-protein kinase receptor Ret (Homo sapiens), P07949 [Y791F]; details: at 0.1 µM
Proto-oncogene tyrosine-protein kinase receptor Ret (Homo sapiens), P07949 [Y791F], sequence (P07949 whole entry Y791F): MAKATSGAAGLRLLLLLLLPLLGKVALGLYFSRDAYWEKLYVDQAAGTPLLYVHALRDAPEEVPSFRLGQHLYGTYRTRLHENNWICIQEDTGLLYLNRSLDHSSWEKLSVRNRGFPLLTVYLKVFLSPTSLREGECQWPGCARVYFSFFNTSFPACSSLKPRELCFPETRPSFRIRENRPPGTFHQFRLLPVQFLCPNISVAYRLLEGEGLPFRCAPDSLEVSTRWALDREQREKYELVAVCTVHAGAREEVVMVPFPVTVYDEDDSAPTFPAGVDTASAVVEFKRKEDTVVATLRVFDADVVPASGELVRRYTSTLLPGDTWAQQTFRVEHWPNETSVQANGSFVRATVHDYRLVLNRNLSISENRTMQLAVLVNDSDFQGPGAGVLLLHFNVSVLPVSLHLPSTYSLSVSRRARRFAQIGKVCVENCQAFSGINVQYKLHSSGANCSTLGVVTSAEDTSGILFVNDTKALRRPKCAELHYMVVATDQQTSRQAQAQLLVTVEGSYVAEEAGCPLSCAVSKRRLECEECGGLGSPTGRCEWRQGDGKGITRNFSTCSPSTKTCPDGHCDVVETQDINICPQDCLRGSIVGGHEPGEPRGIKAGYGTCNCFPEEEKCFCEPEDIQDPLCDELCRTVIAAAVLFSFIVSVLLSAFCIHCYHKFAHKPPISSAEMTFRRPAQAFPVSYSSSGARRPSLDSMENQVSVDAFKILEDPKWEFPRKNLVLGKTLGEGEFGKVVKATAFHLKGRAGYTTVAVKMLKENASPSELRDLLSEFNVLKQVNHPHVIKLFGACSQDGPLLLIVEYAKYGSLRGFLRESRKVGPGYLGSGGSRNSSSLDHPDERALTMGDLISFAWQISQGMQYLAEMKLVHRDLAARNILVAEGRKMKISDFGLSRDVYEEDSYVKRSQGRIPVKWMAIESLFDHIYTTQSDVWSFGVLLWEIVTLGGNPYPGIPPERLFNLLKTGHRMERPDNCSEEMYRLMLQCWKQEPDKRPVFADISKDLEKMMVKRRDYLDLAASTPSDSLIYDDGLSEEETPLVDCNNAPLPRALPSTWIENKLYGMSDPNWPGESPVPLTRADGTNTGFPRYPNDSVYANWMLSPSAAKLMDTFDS

Protein-tyrosine kinase 2-beta (Homo sapiens), sequence (Q14289 whole entry, looked up): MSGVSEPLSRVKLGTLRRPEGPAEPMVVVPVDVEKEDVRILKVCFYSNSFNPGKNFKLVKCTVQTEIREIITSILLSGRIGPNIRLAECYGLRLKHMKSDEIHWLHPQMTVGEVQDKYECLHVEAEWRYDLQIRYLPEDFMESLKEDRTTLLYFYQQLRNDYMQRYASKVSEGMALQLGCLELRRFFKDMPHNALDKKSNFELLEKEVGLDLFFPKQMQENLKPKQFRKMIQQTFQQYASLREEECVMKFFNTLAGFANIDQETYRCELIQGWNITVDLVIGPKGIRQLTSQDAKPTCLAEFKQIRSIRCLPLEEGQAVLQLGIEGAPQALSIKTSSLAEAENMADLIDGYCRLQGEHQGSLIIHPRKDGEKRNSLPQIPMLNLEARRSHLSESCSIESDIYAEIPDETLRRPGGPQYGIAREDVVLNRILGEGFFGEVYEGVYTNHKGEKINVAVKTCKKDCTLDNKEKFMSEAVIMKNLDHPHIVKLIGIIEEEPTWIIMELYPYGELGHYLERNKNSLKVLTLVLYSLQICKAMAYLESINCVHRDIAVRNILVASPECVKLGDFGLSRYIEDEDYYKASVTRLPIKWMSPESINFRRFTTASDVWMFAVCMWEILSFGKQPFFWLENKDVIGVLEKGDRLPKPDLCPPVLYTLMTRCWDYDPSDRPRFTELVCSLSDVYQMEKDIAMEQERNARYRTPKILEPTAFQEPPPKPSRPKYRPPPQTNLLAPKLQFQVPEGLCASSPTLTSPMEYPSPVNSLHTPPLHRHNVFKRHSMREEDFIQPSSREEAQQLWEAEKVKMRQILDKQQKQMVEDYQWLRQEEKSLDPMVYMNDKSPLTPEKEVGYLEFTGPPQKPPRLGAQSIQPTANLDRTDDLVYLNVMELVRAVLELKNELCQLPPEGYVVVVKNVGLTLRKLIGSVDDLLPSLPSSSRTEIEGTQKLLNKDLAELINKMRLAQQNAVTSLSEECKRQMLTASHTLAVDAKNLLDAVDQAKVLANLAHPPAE
Proto-oncogene tyrosine-protein kinase receptor Ret (Homo sapiens), P07949 [V804L], sequence (P07949 whole entry V804L): as the sequence (P07949 whole entry Y791F) above, with F791Y, V804L counted along it
Proto-oncogene tyrosine-protein kinase receptor Ret (Homo sapiens), sequence (P07949 whole entry): as the sequence (P07949 whole entry Y791F) above, with F791Y counted along it
Tyrosine-protein kinase FRK (Homo sapiens), sequence (P42685 whole entry): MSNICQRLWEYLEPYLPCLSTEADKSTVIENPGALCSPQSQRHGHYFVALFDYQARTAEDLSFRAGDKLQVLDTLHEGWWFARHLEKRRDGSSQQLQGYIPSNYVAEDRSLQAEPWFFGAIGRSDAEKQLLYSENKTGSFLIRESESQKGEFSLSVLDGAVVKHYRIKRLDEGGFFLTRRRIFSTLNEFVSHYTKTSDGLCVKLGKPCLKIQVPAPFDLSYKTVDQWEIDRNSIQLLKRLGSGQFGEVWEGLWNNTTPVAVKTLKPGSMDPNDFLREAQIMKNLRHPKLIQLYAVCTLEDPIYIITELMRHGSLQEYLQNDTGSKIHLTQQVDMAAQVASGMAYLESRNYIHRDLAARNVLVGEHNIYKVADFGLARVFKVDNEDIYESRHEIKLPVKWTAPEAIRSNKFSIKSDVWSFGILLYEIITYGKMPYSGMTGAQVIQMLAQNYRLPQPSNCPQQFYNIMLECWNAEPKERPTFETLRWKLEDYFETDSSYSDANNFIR
Platelet-derived growth factor receptor beta (Homo sapiens), sequence (P09619 whole entry): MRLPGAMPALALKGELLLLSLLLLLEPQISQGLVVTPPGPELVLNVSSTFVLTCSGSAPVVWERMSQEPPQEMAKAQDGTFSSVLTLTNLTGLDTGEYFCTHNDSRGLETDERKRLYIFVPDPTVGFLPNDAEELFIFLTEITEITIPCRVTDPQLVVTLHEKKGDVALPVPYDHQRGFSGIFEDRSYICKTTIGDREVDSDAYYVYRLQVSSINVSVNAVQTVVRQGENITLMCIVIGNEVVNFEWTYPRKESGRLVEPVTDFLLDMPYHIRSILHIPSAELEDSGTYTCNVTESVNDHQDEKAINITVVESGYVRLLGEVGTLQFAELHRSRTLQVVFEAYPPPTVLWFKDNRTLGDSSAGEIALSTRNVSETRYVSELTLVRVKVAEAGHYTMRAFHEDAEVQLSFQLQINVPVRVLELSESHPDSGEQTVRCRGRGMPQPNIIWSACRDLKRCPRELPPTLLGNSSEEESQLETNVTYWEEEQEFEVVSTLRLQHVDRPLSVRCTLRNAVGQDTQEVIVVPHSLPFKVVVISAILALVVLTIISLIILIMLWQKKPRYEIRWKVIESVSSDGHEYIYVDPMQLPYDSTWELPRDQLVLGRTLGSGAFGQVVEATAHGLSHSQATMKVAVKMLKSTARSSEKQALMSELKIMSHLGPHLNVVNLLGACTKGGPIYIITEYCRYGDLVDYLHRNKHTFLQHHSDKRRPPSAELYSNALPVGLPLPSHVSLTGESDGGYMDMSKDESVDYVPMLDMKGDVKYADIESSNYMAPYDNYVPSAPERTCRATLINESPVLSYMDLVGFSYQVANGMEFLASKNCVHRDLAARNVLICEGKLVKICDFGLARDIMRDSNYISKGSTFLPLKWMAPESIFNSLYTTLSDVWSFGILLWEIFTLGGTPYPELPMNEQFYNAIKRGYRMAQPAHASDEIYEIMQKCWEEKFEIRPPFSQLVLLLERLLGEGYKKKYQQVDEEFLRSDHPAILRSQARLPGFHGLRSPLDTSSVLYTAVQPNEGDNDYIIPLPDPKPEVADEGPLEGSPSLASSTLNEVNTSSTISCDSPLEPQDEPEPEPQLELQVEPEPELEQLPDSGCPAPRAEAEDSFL

SMILES | inhibition [1] [%] | inhibition [2] [%] | inhibition [3] [%] | inhibition [4] [%] | inhibition [5] [%] | inhibition [6] [%] | inhibition [7] [%] | inhibition [8] [%] | inhibition [9] [%] | inhibition [10] [%]
NS(=O)(=O)c1ccc(Nc2cc(-c3cccc(O)c3)n[nH]2)cc1 | 26.1 | 0.88 | 2.04 | 10.7 | 12.3 | 6.46 | 15.5 | 9.69 | 21.3 | 13.4
O=S(=O)(CCOCc1ccc(-c2ccc3ncnc(Nc4ccc(OCc5cccc(F)c5)c(Cl)c4)c3c2)o1)c1ccccc1 | 7.33 | 1.09 | 0.79 | 4.11 | 8.55 | 5.25 | 5.38 | 6.3 | 10.1 | 7.95
CCS(=O)(=O)c1ccc(OC)c(Nc2ncc(-c3cccc(OC)c3)o2)c1 | 74.8 | 4.05 | 26.9 | 6.52 | 10.9 | 21.9 | 68.5 | 7.11 | 44.1 | 22.6
Cc1ccc(NC(=O)CC2CC2)cc1-c1ccc(C(=O)NCC2CC2)cc1 | 8.86 | 2.5 | 2.58 | 5.55 | 9.67 | 4.79 | 9.25 | 2.68 | 10 | 7.7
COC(=O)c1ccc2c(c1)C(=Cc1cc(Br)c(O)c(Br)c1)C(=O)N2 | 6.26 | 1.55 | 7.02 | 3.82 | 13.8 | 7.67 | 25.8 | 7.28 | 39.8 | 12.2
COc1cccc(-n2nc(C)c3c(N/N=C(\C)c4ccncc4)ncnc32)c1 | 5.79 | 0.1 | -0.17 | 1.44 | 8.6 | -0.76 | 0.88 | 1.04 | 1.23 | 2.73
NC(=O)c1cccc(Nc2nccc(Nc3cccc(F)c3)n2)c1 | 54.2 | 1.18 | 11.8 | 1.12 | 25.4 | -0.62 | 26.8 | 1.12 | 13.8 | 3.72
C[C@@H](Oc1cc(-n2cnc3ccc(OCC4CCN(C)CC4)cc32)sc1C(N)=O)c1ccccc1C(F)(F)F | 81.5 | -0.4 | 0.5 | -2.32 | 6.22 | 2.63 | 11.6 | 2.09 | 18.5 | 1.2
CN(c1ccc(NC(=O)Nc2ccc(OC(F)(F)F)cc2)cc1)c1ccnc(Nc2cccc(S(N)(=O)=O)c2)n1 | 82.1 | 5.62 | 40.9 | 5.52 | 59 | 79.8 | 72 | 53.8 | 86.4 | 67.4
CN(C)c1cc2c(Nc3ccc4c(cnn4Cc4ccccc4)c3)ncnc2cn1 | 7.75 | 1.92 | 2.5 | 4.48 | 5.1 | 1.87 | 13.6 | 3.56 | 0.35 | 5.78
Cc1ccc(O)cc1Nc1ccnc2ccc(S(C)(=O)=O)cc12 | 84.2 | 89 | 95.7 | 15.7 | 41.3 | 81.8 | 88.4 | 7.62 | 26.6 | 81.3
NS(=O)(=O)c1ccc(-c2cc3ccncc3cc2OCc2ccccc2)cc1 | 8.53 | 2 | 1.07 | 7.81 | 13.4 | 2.04 | 8.69 | 2.23 | 5.47 | 5.72
O=C1Nc2ccccc2/C1=C/Nc1ccc2[nH]c(=O)[nH]c2c1 | 56.7 | 6.33 | 8.07 | 20.6 | 46.4 | 23.7 | 61.3 | 32.4 | 75.4 | 25.8
CS(=O)(=O)Nc1cccc(-c2ccc3c(NC(=O)C4CC4)n[nH]c3c2)c1 | 7.8 | 0.86 | 0.42 | 2.77 | 3.01 | -0.07 | 15.4 | -3.08 | -1.31 | 1.94
Oc1cccc(-c2nc(-c3ccccc3)[nH]c2-c2ccncc2)c1 | 17.1 | 2.98 | 16.5 | 7.31 | 14.2 | 27.4 | 72.8 | 4.04 | 7.21 | 30
O=C(Nc1ccc(Oc2ccc3[nH]c(NC(=O)c4ccco4)nc3c2)cc1)Nc1cc(C(F)(F)F)ccc1F | 58.3 | 0.19 | 2.9 | 0.95 | 12.9 | 77.7 | 84.2 | 45.6 | 75.7 | 50.9
